# About 960 (1.5%) of roughly 66,000 compounds showed an effect of 50% or more. Only a selection was taken, and strong results are over-represented in it overall.
# Tested on: Trypanosoma brucei
# Assay: Trypanosoma brucei 72 hour study
# Type: functional, organism-based
# Parameters: scale not given: in the data most compounds retested in dose-response had high values
compound,measurement,setting,value
CCCS(=O)(=O)N1C[C@H]2C[C@H](C(=O)N3CCOCC3)[C@@H](C1)O2,Percent Effect,"30.3 µM, […]",-5.473%
CN(C)CCOCc1nnc2n1CCN(Cc1ccc(F)cc1)CC2.O=C(O)C(F)(F)F.O=C(O)C(F)(F)F,Percent Effect,"30.3 µM, […]",-11.21%
O=C(O)C(F)(F)F.O=C(c1ccco1)N1C[C@H]2CCCN(Cc3ccoc3)[C@H]2C1,Percent Effect,"30 µM, 30.03 µM",-0.7502%
CC1c2ncc(Cn3cncn3)n2CCN1CC1CCOCC1.O=C(O)C(F)(F)F (stereo not given),Percent Effect,"30.3 µM, […]",-11%
Fc1cccnc1N1CCOCC2(CCCN(c3nncs3)C2)C1.O=C(O)C(F)(F)F (stereo not given),Percent Effect,"30 µM, 30.03 µM",36.62%
CCN(CC)C(=O)CN1CCc2c(nc(C3CCNCC3)nc2NC)C1.Cl,Percent Effect,"30.3 µM, […]",-24.06%
CCn1cc(N2Cc3nc(N4CCC(C)CC4)ncc3C2=O)cn1,Percent Effect,"30.3 µM, […]",-21.22%
CN1CCOC(CNCc2csc(C3CCCC3)n2)C1 (stereo not given),Percent Effect,10 µM,-49.15%
CN1CCOC(CNCc2coc(-c3ccc(Cl)cc3)n2)C1 (stereo not given),Percent Effect,"30.3 µM, […]",99.53%
same,Percent Effect,"10 mM, 10 mM as filed; unlikely as a test dose",19.14%
Cc1ccc(-c2nc(CNCC3CN(C)CCO3)cs2)o1 (stereo not given),Percent Effect,"30.3 µM, […]",4.391%
Cc1ccc(-c2nc(CNCC3CN(C)CCO3)co2)c(C)c1 (stereo not given),Percent Effect,"30.3 µM, […]",99.99%
same,Percent Effect,"10 mM, 10 mM as filed; unlikely as a test dose",61.89%
CN1CCOC(CNCc2nc(-c3ccoc3)no2)C1 (stereo not given),Percent Effect,"30 µM, 30.03 µM",-7.602%
Cc1ccc(-c2nc(CNC3CCc4ncnn4C3)co2)c(C)c1 (stereo not given),Percent Effect,"30 µM, 30.03 µM",30.05%
CN(C)CCCN(Cc1cnn(C)c1)Cc1ccco1.O=C(O)CC(O)(CC(=O)O)C(=O)O,Percent Effect,"30.3 µM, […]",-23.52%
O=C(O)C(F)(F)F.O=C(O)C(F)(F)F.c1cncc(CN2Cc3nccn3CC(Cn3cccn3)C2)c1 (stereo not given),Percent Effect,"30.3 µM, […]",-81.67%
Cc1cc(-c2cnc(N3CCSCC3)nc2C(C)C)on1,Percent Effect,"30.3 µM, […]",-15.33%
Cc1noc(C)c1CN1CCOCC12CCN(c1cnccn1)CC2.O=C(O)C(F)(F)F,Percent Effect,"30.3 µM, […]",-24.7%
Cc1ccccc1NC(=O)Nc1cc(N2CCCC2)ncn1,Percent Effect,"30.3 µM, […]",-35.39%
Cc1nc(C)c(C(=O)Nc2cc(N3CCC(C)CC3)ncn2)s1,Percent Effect,"30.3 µM, […]",-16.43%
CC1CCN(c2cc(NC(=O)C3CC3)ncn2)CC1,Percent Effect,"30.3 µM, […]",71.79%
COc1ccc(-c2csc3c2c(N)nc(=O)n3CCCN(C)C)cc1,Percent Effect,"30 µM, 30.03 µM",-33.83%
CN(C)C(=O)C1CCN(Cc2csc(C(C)(C)C)n2)CC1,Percent Effect,10 µM,-5.321%
CCCNC(=O)C1CCN(Cc2csc(C(C)(C)C)n2)CC1,Percent Effect,"30 µM, 30.03 µM",-44.58%
CCOC(=O)C1CCN(Cc2csc(C(C)(C)C)n2)CC1,Percent Effect,"30 µM, 30.03 µM",96.9%
O=C(Nc1nccs1)C1CCCN1Cc1ccccn1 (stereo not given),Percent Effect,"30.3 µM, […]",98.2%
CC(=O)Nc1cccc(CN2CCCC2C(=O)Nc2nccs2)c1 (stereo not given),Percent Effect,"30.3 µM, […]",-3.044%
CCNc1ccnc(CN2CCCC2C(=O)Nc2nccs2)c1 (stereo not given),Percent Effect,"30.3 µM, […]",28.37%
O=C(NC[C@]12COC[C@H]1CN(Cc1cccs1)C2)c1ccsc1.O=C(O)C(F)(F)F,Percent Effect,"30 µM, 30.03 µM",48.3%
O=C(O)C(F)(F)F.c1csc(CN2CCn3c(Cn4cncn4)cnc3C2)c1,Percent Effect,"30.3 µM, […]",-144.4%
CC1=N[C@@]2(CC[C@@H]3CN(CC4CC4)C[C@@H]32)C(=O)N1CC1CC1.O=C(O)C(F)(F)F,Percent Effect,"30.3 µM, […]",-38.25%
Cc1cnn(CCNCc2nnc(-c3occc3C)o2)c1,Percent Effect,10 µM,-38.66%
O=C(O)C(F)(F)F.O=C(O)C(F)(F)F.OCCN1CC2(CCN(CC3CC3)CC2)c2ccccc21,Percent Effect,"30 µM, 30.03 µM",101.2%
O=C(O)C(F)(F)F.O=C(O)C(F)(F)F.c1cnc(N2CCC3(CCN(CC4CCOC4)CC3)CC2)nc1 (stereo not given),Percent Effect,"30 µM, 30.03 µM",-26.62%
CN1CCC2(CCCN(c3nccc(C(F)(F)F)n3)C2)CC1.O=C(O)C(F)(F)F,Percent Effect,"30.3 µM, […]",3.781%
O=C(O)C(F)(F)F.O=C(O)C(F)(F)F.c1cnc(N2CCCC3(CCN(c4ncccn4)C3)C2)nc1 (stereo not given),Percent Effect,"30 µM, 30.03 µM",-31.26%
CC(C)CN1C(=O)C2(CCN(CC3CCOCC3)C2)c2ccccc21.O=C(O)C(F)(F)F (stereo not given),Percent Effect,"30.3 µM, […]",-1.145%
Cc1ccc(CN2CCC3(C2)C(=O)N(CC2CC2)c2ccccc23)s1.O=C(O)C(F)(F)F (stereo not given),Percent Effect,"30.3 µM, […]",92.57%
Cc1ccc(CN2CCC3(C2)C(=O)N(CC(N)=O)c2ccccc23)s1 (stereo not given),Percent Effect,"30 µM, 30.03 µM",-6.982%
O=C(O)C(F)(F)F.c1cnc(N2CCCC3(CCN(CC4CCOC4)CC3)C2)nc1 (stereo not given),Percent Effect,"30 µM, 30.03 µM",56.13%
O=C(O)C(F)(F)F.O=C1CC2(CCN(CC3CCOC3)CC2)c2ccccc2N1CC1CC1 (stereo not given),Percent Effect,"30.3 µM, […]",-4.569%
CC(C)N1CCC2(CCCN(c3nccc(C(F)(F)F)n3)C2)CC1.O=C(O)C(F)(F)F,Percent Effect,"30.3 µM, […]",63.32%
O=C(O)C(F)(F)F.c1cnc(N2CC3(CCN(CC4CCOC4)CC3)c3ccccc32)nc1 (stereo not given),Percent Effect,"30 µM, 30.03 µM",-50.98%
O=C(O)C(F)(F)F.c1cnc(N2CCC3(CCN(CC4CCOC4)CC3)C2)nc1 (stereo not given),Percent Effect,"30 µM, 30.03 µM",-13.94%
CC(C)NC(=O)N1CC[C@H]2N(C)CC[C@@]2(C(=O)Nc2cccnc2)CC1,Percent Effect,"30.3 µM, […]",-97.82%
CCc1cc(N2C[C@H](C3CC3)[C@@H](N)C2)nc(N2CCOCC2)n1,Percent Effect,"30 µM, 30.03 µM",-22.85%
CC(=O)N1CCC(CCc2ccnc(Nc3ccccn3)c2)CC1,Percent Effect,"30.3 µM, […]",18.19%
CN(C)S(=O)(=O)c1ccc(-c2nc(C#N)c(NC3CC3)o2)o1,Percent Effect,"30 µM, 30.03 µM",-26.91%
CCCC(=O)N(C)Cc1nc(N2CCCC2)ncc1-c1ccncc1.Cl,Percent Effect,"30.3 µM, […]",24.09%
